# High-throughput results deposited in PubChem BioAssay by National Center for Advancing Translational Sciences (NCATS).
# Hits are enriched below; roughly 10% of the tested compounds scored in any of these assays.
# HP1b chromo inh = inhibitors of HP1-beta chromodomain binding to methylated histone tails; P83916; AlphaScreen HP1-beta / biotin-H3K9me3 peptide binding; Potency, µM (highest dose often 114 µM), for inactives: at the highest dose activity change, negative = inhibition, hits mostly inhibitors; 390,000 compounds, 0.56% hits; further: potency means the concentration at half of the fitted maximal effect; nearly all actives have a fitted effect of over 70% in size
# Target sequence (P83916 whole entry, looked up): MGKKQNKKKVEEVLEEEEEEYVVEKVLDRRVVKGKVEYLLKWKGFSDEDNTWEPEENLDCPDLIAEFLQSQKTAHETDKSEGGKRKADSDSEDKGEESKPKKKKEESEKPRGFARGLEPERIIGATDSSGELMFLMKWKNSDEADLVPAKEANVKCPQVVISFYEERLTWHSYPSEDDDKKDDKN
#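 Compound inhibition of the preformed complex between 50 nM HP1-beta and 50 nM biotinylated H3K9me3 peptide was read by AlphaScreen. Buffer was PBS pH 7.4 with 0.01% Tween-20. Incubations ran 30 min at room temperature, with 10 ug/mL donor/acceptor beads.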
# CtBP-E1A inh = blocks the CtBP interaction with E1A | AlphaScreen GST-E1A/His-CtBP binding, 1536-well; active compounds read low | activity change, % (concentration not given with the values) | 340,000 compounds, 0.49% hits | AID 651724; in the data active means activity change below about -65%; inconclusive means mostly about -30% to -63%; further: on the % scale 0 is the no-effect control and ±100 the full control effect
#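 AlphaScreen with 125 nM GST-E1A and 125 nM His-CtBP (5X stocks) in Tris pH 8.0, 300 mM NaCl, BSA, Tween 20, TCEP. Compounds preincubated 2 h at 37 deg C, then glutathione donor/nickel acceptor beads added for 1 h at 37 deg C in dark.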
# Six1-Eya2 inh = blocks human Six1 binding to Eya2; activity change, % (test concentration not listed); 360,000 compounds, 0.56% hits; AlphaScreen GST-Six1/His-Eya2 binding, biochemical; active compounds read low; Q15475+O00167; AID 651725; in the data active means activity change below about -65%; inconclusive means mostly about -30% to -63%; further: on the % scale 0 is the no-effect control and ±100 the full control effect
#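 AlphaScreen with GST-Six1 and His-Eya2 (5X mix: 250 nM and 500 nM), glutathione donor and nickel acceptor beads; buffer 50 mM Tris pH 8.0, 300 mM NaCl, 1 mM TCEP; 1 h at 37 C in the dark.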
# JMJD2A Tudor inh = inhibitors of human JMJD2A Tudor domain; O75164; AlphaScreen JMJD2A-Tudor / H3K4me3 peptide binding; Potency, µM (highest dose often 114 µM), for inactives: at the highest dose activity change, negative = inhibition, most hits filed as inhibitors; 390,000 compounds, 4.4% hits; further: potency means the concentration at half of the fitted maximal effect; on the % scale 0 is the no-effect control and ±100 the full control effect; nearly all actives have a fitted effect of over 50% in size
# G9a inh = inhibitors of human histone lysine methyltransferase G9a; Potency, µM (doses to about 102 µM), without a hit: at the top dose activity, negative = inhibition, most hits filed as inhibitors; 350,000 compounds, 8.8% hits; G9a H3K9 monomethylation, AlphaScreen, 2 h; Q96KQ7; further: potency means the concentration at half of the fitted maximal effect; on the % scale 0 is the no-effect control and ±100 the full control effect; nearly all actives have a fitted effect of over 75% in size
# Target sequence (Q96KQ7 913-1193 limits assumed): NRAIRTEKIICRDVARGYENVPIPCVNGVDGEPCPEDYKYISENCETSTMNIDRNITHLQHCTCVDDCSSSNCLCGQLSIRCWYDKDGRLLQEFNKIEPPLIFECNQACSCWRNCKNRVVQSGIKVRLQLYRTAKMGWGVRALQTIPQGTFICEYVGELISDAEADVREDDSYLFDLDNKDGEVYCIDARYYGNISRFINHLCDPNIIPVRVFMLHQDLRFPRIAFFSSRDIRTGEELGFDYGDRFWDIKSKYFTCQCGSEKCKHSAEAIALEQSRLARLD
#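 Chemiluminescent proximity detection of H3K9 monomethylation, read after 10 min bead incubation in the dark. Reaction: 20 nM G9a, 500 nM biotin-H3K9 peptide, 20 uM SAM cofactor, 2 h, room temperature, following 15 min enzyme-compound preincubation.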
# BAZ2B block = inhibitors of human BAZ2B bromodomain. Q9UIF8. AlphaScreen BAZ2B-H3K14Ac peptide displacement. Potency, µM (titrated, usually from 114 µM), inactives show top-dose activity change, negative = inhibition, most hits filed as inhibitors. 360,000 compounds, 4.4% hits. AID 504333; further: potency means the concentration at half of the fitted maximal effect; on the % scale 0 is the no-effect control and ±100 the full control effect; nearly all actives have a fitted effect of over 60% in size
#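 Multi-concentration screen (max 110 uM) measuring displacement of acetylated histone H3 peptide from BAZ2B by AlphaScreen, using 50 nM protein, 50 nM peptide and 10 ug/mL streptavidin donor plus Ni-chelate acceptor beads.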
# * marks the source's active call; other numbers are inactive results; u = inconclusive; x = no result given; ! = a repeat was not active; [ ] = remark or other dose. Unless noted, the call rests on the fitted dose curve; in most records, active means well fitted inhibition curve with a large enough effect; inconclusive means small, poorly fitted or top-dose-only effect; inactive means no such curve, though single readings can be large or run the other way.
SMILES,HP1b chromo inh,CtBP-E1A inh,Six1-Eya2 inh,JMJD2A Tudor inh,G9a inh,BAZ2B block
CCOC(=O)c1c(C)[nH]c(C)c1C(=O)COC(=O)CCOc1ccccc1OC,-23%,-9,-5,79µM*,u,-32%
COc1ccc(-c2noc(CCCC(=O)Nc3ccc(C(N)=O)cc3)n2)cc1,14%,2,0,-7%,14%[59 µM],2%
CCN(CC)S(=O)(=O)c1ccc(C)c(NC(=O)CN(C)C)c1,11%,-21,2,-4%,12%,-3%
COc1ccc(C(=O)Oc2c(Sc3ccccc3)c(C)nn2-c2ccccc2)cc1OC,59%,x,x,-3%,u,-3%
COc1ccc(OC)c(NC(=O)COC(=O)c2ccc(-n3cnnn3)cc2)c1,0%,-9,4,-12%,21%,-4%
C=CCNC(=O)Cc1ccc(S(=O)(=O)N2CCOCC2)s1,23%,x,9,-11%,-7%[12.7 µM],-6%
COc1ccc(C2C(C(=O)c3ccco3)=C(O)C(=O)N2CC2CCCO2)c(OC)c1 (stereo not given),-18%,-2,14,u,u,-11%
Cc1nn(-c2ccccc2)c(N)c1Sc1ccc([N+](=O)[O-])cc1,u,-9,-11,u,10µM*,-13%
CC(=O)Nc1ccc(S(=O)(=O)NCCC(=O)NCc2ccco2)cc1,x,1,4,x,x,x
O=C(O)c1cccc([N+](=O)[O-])c1C(=O)Nc1nc2ccccc2s1,12%,x,-15,3%,79µM*,-14%
Cc1cc2oc(C(=O)N(Cc3ccc(N(C)C)cc3)CC3CCCO3)c(C)c2cc1C (stereo not given),u,x,u,13µM*!,14µM*,14µM*
O=C(COC(=O)C(Cc1ccccc1)NC(=O)c1cccs1)NCc1ccccc1 (stereo not given),34%,0,-2,2%,-5%[12.7 µM],-2%
COc1cc2ccccc2cc1C(=O)NC(=S)Nc1ccc(C(=O)O)cc1,-1%,-30,-12,50µM*,u,50µM*
Cc1ccc(N=Nc2ccc(O)c3ncccc23)cc1,u,-23,u,u,u,u
O=c1c(CO)cc(CO)cc(CO)c1O,15%,x,-90*,22µM*,x,10µM*
COc1ccc(C2CC(c3ccccc3)=NN2c2ccc(N)cc2)cc1 (stereo not given),u,-11,-7,u,45µM*,40µM*
CCOC(=O)c1[nH]c(C)c(CCC(=O)Nc2ccc(N(CC)CC)cc2C)c1C,1%[57 µM],x,x,-28%,14µM*,-18%
Oc1c(C(c2ccco2)N2CCOCC2)sc2ncnn12 (stereo not given),22%,-1,9,-15%,40µM*,5%
CCC(NC(=O)CCc1c(C)c2cc3c(-c4ccccc4)coc3cc2oc1=O)C(=O)O (stereo not given),11%,-77*,-23,-16%,-8%,-3%
COc1ccc(-c2nnc3ccc(SCC(=O)N4CCOCC4)nn23)cc1,37%,0,1,-8%,22µM*,4%
COc1cc(C(C)=O)ccc1Oc1cc(NN2CCCCC2)c([N+](=O)[O-])cc1[N+](=O)[O-],-8%,-17,-18,u,28µM*,u
COc1cc(CN2CCC(C(=O)NC3CCCC3)CC2)cc(Br)c1O,-50%,0,1,3.2µM*,10µM*,50µM*
